Measured values published in PubChem BioAssay (NCATS).
A number with no mark means an inactive call. Records with an inconclusive call do not appear. Where a call stands in place of a potency, no number is given. The source made the active and inactive calls. Calls follow the shape of the dose curve; as a rule, active = well fitted curve in the direction sought with a large enough effect; inconclusive = small, poorly fitted or top-dose-only effect, or another doubt; inactive = no such curve, though single readings can be large; an effect the other way counts as inactive or inconclusive.

Assays:
[1] = biological target: Phospholipid hydroperoxide glutathione peroxidase GPX4 (Homo sapiens) (UniProt P36969); assay: Primary qHTS Assay for Inhibitors of Recombinant Selenoprotein Glutathione Peroxidase 4 (GPX4) (AID 1845192); also: nearly all actives have a fitted effect of over 65% in size; as to activity change, negative = inhibition: series mostly up to about 50 µM
Method in brief: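 NADPH consumption followed by fluorescence at 340/450 nm, t=0 and after 15 min at room temperature. Reaction started with cumene hydroperoxide (0.5 mM final) after 30 min compound–GPX4 preincubation; final 200 nM GPX4, 100 nM GR, 1 mM GSH, 0.5 mM NADPH.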

[2] = biological target: Luciferin 4-monooxygenase (Photinus pyralis) (UniProt P08659); assay: Primary firefly luciferase (FLuc) qHTS assay for identification of artifact compounds. (AID 1845220); also: nearly all actives have a fitted effect of over 60% in size; also: potency is read from the fitted curve at half-maximal effect; as to activity change, negative = inhibition: series mostly up to about 54 µM
Method in brief: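 Compounds sat 15 min at room temperature with 10 uM luciferin and 10 uM ATP (pH 7.6 Tris acetate). Firefly luciferase (10 nM final) was then added, and luminescence was read 5 min later. Data normalized to no-enzyme and DMSO controls were Hill-fitted.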

[3] = Primary fluorescence-based thiol-reactive (MSTI) qHTS assay for identification of artifact compounds. (AID 1845221); also: nearly all actives have a fitted effect of over 65% in size; also: potency is read from the fitted curve at half-maximal effect;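 as to activity change, negative = thiol reactive: series mostly up to about 54 µM; thiol-reactive compounds lower the probe fluorescence signal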
Method in brief: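 Probe: MSTI 4 uM, PBS pH 7.4, 2% DMSO. Incubation 1 h, RT, light-protected. Readout fluorescence 525/598 nm.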

[4] = tested on: Nanoluciferase (engineered Oplophorus gracilirostris luciferase); assay: Primary Nanoluciferase (NLuc) qHTS assay for identification of artifact compounds. (AID 1845222); also: series mostly up to about 54 µM
Method in brief: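 Luminescence from secreted NLuc (filtered, 1:55-diluted S16 cell medium) read 5 min after Nano-Glo substrate; compounds preincubated 15 min, RT. Hill fits of inhibition normalized to DMSO and no-enzyme.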

Phospholipid hydroperoxide glutathione peroxidase GPX4 (Homo sapiens), sequence (P36969 whole entry, looked up): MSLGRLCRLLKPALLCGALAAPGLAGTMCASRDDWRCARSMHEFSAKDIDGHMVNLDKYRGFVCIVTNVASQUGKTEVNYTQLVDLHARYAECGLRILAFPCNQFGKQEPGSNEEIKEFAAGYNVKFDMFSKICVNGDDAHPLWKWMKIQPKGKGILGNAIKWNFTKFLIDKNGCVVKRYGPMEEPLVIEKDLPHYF

Which results are given for `CC(=O)OC1C(O)C(C)=C(CCC(C)CC(=O)O)C2(C)CCCC(C)(C)C12` (centres undefined)?
Potency [1]: inactive; Potency [2]: inactive; Potency [3]: inactive; Potency [4]: inactive

Which Potency [1] does the source give for `CON(C)C(=O)N1N=C(c2cc(F)ccc2F)S[C@@]1(CCCN)c1ccccc1` here?
The Potency was “inactive”.

And the Potency [2]?
Its Potency is “inactive”.

And the Potency [3]?
Its Potency is “inactive”.

And the Potency [4]?
The Potency was “inactive”.

For `CC[C@H]1OC(=O)[C@H](C)[C@@H](O[C@H]2C[C@@](C)(OC)[C@@H](O)[C@H](C)O2)[C@H](C)[C@@H](O[C@@H]2O[C@H](C)C[C@H](N(C)C)[C@H]2O)[C@@](C)(O)C[C@@H](C)[C@@H]2N[C@@H](COCCOC)OC([C@H]2C)[C@]1(C)O`, which Potency [1] is on record?
The Potency was “inactive”.

What about the Potency [2] of the same compound?
The Potency was “inactive”.

And the Potency [3]?
Its Potency is “inactive”.

What about the Potency [4] of the same compound?
The Potency was “inactive”.

Which results are given for `c1ccc(Nc2nc3c(s2)CCCc2[nH]ncc2-3)nc1`?
Potency [1]: inactive; Potency [2]: 8.49 µM (active); Potency [3]: 1.5 µM (active); Potency [4]: inactive

With `O=C(NC[C@H](O)CN1CCc2ccccc2C1)c1cc(NC2COC2)ncn1` as the compound, how does the Potency [1] read?
Its Potency is “inactive”.

What about the Potency [2] of the same compound?
The Potency was “inactive”.

What about the Potency [3] of the same compound?
The Potency was “inactive”.

For `C/C=C1\[C@H](O[C@@H]2O[C@H](CO)[C@@H](O)[C@H](O)[C@H]2O)OC=C(C(=O)OC)[C@H]1CC(=O)OC`, which Potency [1] is on record?
The Potency was “inactive”.

What about the Potency [2] of the same compound?
The Potency was “inactive”.

And the Potency [3]?
Its Potency is “inactive”.

And the Potency [4]?
Its Potency is “inactive”.

Which results are given for `CC(=O)N1CCN(NC(=O)c2ccc(F)cc2)CC1`?
Potency [1]: inactive; Potency [2]: inactive; Potency [3]: inactive; Potency [4]: inactive

Which results are given for `CC1CC(O)C2(C)C(C(=O)O)=CCCC2C1(C)CCc1ccoc1` (centres undefined)?
Potency [1]: inactive; Potency [2]: inactive; Potency [3]: inactive; Potency [4]: inactive

What does the source list for `C/C(=C/CCC(CO)C1CCC2(C)C3CCC4C(C)(C)C(OC5OC(CO)C(O)C(O)C5O)CC(O)C45CC35CCC12C)COC1OC(CO)C(O)C(O)C1O` (centres undefined)?
Potency [1]: inactive; Potency [2]: inactive; Potency [3]: inactive; Potency [4]: inactive

For `COC(=O)[C@@]1(C)CC[C@]2(C(=O)O[C@@H]3O[C@H](CO)[C@@H](O)[C@H](O)[C@H]3O)CC[C@]3(C)C(=CCC4[C@@]5(C)CC[C@H](O[C@@H]6O[C@H](C(=O)O)[C@@H](O)[C@H](O)[C@H]6O)C(C)(C)C5CC[C@]43C)[C@@H]2C1` (some centres undefined), which Potency [1] is on record?
Its Potency is “inactive”.

And the activity change, negative = inhibition [2]?
The activity change, negative = inhibition was -8.19% [at 11.6 µM].

What about the activity change, negative = thiol reactive [3] of the same compound?
Its activity change, negative = thiol reactive is 77.9% [at 11.5 µM].

What about the activity, negative = inhibition [4] of the same compound?
The activity, negative = inhibition was -2.3% [at 11.6 µM].

With `C[C@]12C=CC(=O)C=C1CC[C@@H]1[C@@H]2[C@@H](O)C[C@@]2(C)[C@H]1CC[C@]2(O)C(=O)COC(=O)CCC(=O)O` as the compound, how does the Potency [1] read?
Its Potency is “inactive”.

What about the Potency [2] of the same compound?
The Potency was “inactive”.

And the Potency [3]?
The Potency was “inactive”.

And the Potency [4]?
Its Potency is “inactive”.

With `CC1=C(C)C(=O)OC(C(C)(O)C2CCC3C4CC=C5CC(OC6OC(COC7OC(CO)C(O)C(O)C7O)C(O)C(O)C6O)CC(O)C5(C)C4CCC32C)C1` (centres undefined) as the compound, how does the Potency [1] read?
The Potency was “inactive”.

What about the Potency [2] of the same compound?
The Potency was “inactive”.

What about the Potency [3] of the same compound?
Its Potency is “inactive”.

What does the source list for `CC1CCC2C(C(=O)O)=CC3C(O)C(C)(C)CC123` (centres undefined)?
Potency [1]: inactive; Potency [2]: inactive

With `C[C@@H]1O[C@@H](O[C@H]2[C@H](O[C@H]3[C@H](O[C@H]4CC[C@@]5(C)C(CC[C@]6(C)C5CC=C5[C@@H]7CC(C)(C(=O)O)C[C@@H](O)[C@]7(C)CC[C@]56C)[C@@]4(C)CO)O[C@H](C(=O)O)[C@@H](O)[C@@H]3O)O[C@H](CO)[C@H](O)[C@@H]2O)[C@H](O)[C@H](O)[C@H]1O` (some centres undefined) as the compound, how does the Potency [1] read?
The Potency was “inactive”.

And the activity change, negative = inhibition [2]?
The activity change, negative = inhibition was 0.24% [at 11.6 µM].

What does the source list for `C[C@@H]1O[C@@H](O[C@@H]2[C@@H](O)[C@H](O[C@@H]3[C@@H](O)[C@@H](O)[C@H](O[C@H]4[C@H](OC(=O)[C@]56CCC(C)(C)C[C@H]5C5=CCC7[C@@]8(C)C[C@H](O)[C@H](O[C@@H]9O[C@H](C(=O)O)[C@@H](O)[C@H](O)[C@H]9O)[C@@](C)(CO)C8[C@H](O)C[C@@]7(C)[C@]5(C)CC6)OC[C@H](O)[C@@H]4O)O[C@H]3C)OC[C@H]2O)[C@H](O)[C@H](O)[C@H]1O` (some centres undefined)?
activity change, negative = inhibition [1]: -2.98% [at 9.73 µM]; outcome [2]: inactive [at 11.6 µM]; activity change, negative = thiol reactive [3]: 319% [at 11.5 µM]; activity, negative = inhibition [4]: 0.798% [at 11.6 µM]

What does the source list for `C=C[C@](C)(CC/C=C(\C)C(=O)O)O[C@@H]1OC[C@H](O)[C@H](O)[C@H]1O`?
Potency [1]: inactive; Potency [2]: inactive; Potency [3]: 7.36 µM (active); Potency [4]: inactive

For `CC1CCC2C(C(=O)O)=CC3CC(C)(C)CC132` (centres undefined), which Potency [1] is on record?
The Potency was “inactive”.

And the Potency [2]?
The Potency was “inactive”.

And the Potency [3]?
Its Potency is 23.8 µM (active).

And the Potency [4]?
Its Potency is “inactive”.

For `N#CC1C(=O)Nc2scc(-c3ccc(-c4ccccc4O)cc3)c2C1=O` (centres undefined), which Potency [1] is on record?
The Potency was “inactive”.

What about the Potency [2] of the same compound?
The Potency was “inactive”.

And the Potency [3]?
Its Potency is “inactive”.

With `C=C(C)[C@@H](C)[C@H]1O[C@]23C[C@]4(CO2)C(CCC2[C@@]5(C)CC[C@H](O[C@@H]6OC[C@H](O)[C@H](O[C@@H]7O[C@H](CO)[C@@H](O)[C@H](O)[C@H]7O)[C@H]6O[C@@H]6O[C@@H](CO)[C@H](O)[C@H]6O)C(C)(C)C5CC[C@]24C)C3[C@@](C)(O)[C@@H]1OC(C)=O` (some centres undefined) as the compound, how does the Potency [1] read?
The Potency was “inactive”.

And the activity change, negative = inhibition [2]?
Its activity change, negative = inhibition is 4.34% [at 11.6 µM].

What about the activity change, negative = thiol reactive [3] of the same compound?
Its activity change, negative = thiol reactive is 6.68% [at 11.5 µM].

And the activity, negative = inhibition [4]?
Its activity, negative = inhibition is 4.88% [at 11.6 µM].
